Counter-ions that a name gives are not always drawn.
system: Saccharomyces cerevisiae BY4741 SeMeCo community; assay: z-score of subpopulation abundance vs DMSO median, subpopulation auxotrophic for HU; higher = larger share of this subpopulation than in DMSO controls; settings: 10 µM; 24 h; SM minimal medium; subpopulation (auxotrophy): HU
Method: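 Fluorescent four-plasmid SeMeCo (self-establishing metabolically cooperating S. cerevisiae BY4741 community; plasmids pH-mRuby2, pL-mWasabi, pU-eCFP, pM-TagRFP657) was grown 24 h in minimal SM medium with each Selleck FDA-approved drug at 10 µM in 384-well plates. Cells were fixed and imaged by high-content confocal microscopy. For each auxotrophic subpopulation (and the prototroph), a z-score gives the deviation from the DMSO vehicle-control population median.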

Structure (SMILES)	z-score of subpopulation abundance
COc1cc2c(cc1OC)C1CC(=O)C(CC(C)C)CN1CC2 (stereo not given) [Tetrabenazine (Xenazine)]	-1.24
CCCN1C[C@H](CSC)C[C@@H]2c3cccc4[nH]cc(c34)C[C@H]21 [Pergolide Mesylate]	-0.93
CC(=O)OCC1=C(C(=O)O)N2C(=O)C(N)C2SC1 (stereo not given) [7-Aminocephalosporanic acid]	0.37
C=C[C@H]1CN2CC[C@H]1C[C@H]2[C@H](O)c1ccnc2ccccc12 [Cinchonidine]	-0.45
Cc1cc(C(C#N)c2ccc(Cl)cc2)c(Cl)cc1NC(=O)c1cc(I)cc(I)c1O (stereo not given) [Closantel]	0.25
C[C@@H]1CC[C@H]2[C@@H](C)C(=O)O[C@@H]3O[C@@]4(C)CC[C@@H]1[C@]32OO4 [Artemisinin]	0.58
O=c1cccc2n1C[C@@H]1CNC[C@H]2C1 [Cytisine]	-0.56
CN(C)[C@@H]1C(=O)C(C(N)=O)=C(O)[C@@]2(O)C(=O)C3=C(O)c4c(O)cccc4[C@@](C)(O)[C@H]3C[C@@H]12 [Tetracycline HCl]	-0.3
CN1C(=O)COc2c(C(=O)NC3CN4CCC3CC4)cc(Cl)cc21 (stereo not given) [Azasetron HCl]	-0.34
Nc1nc(N)nc(NC2CC2)n1 [Cyromazine]	0.05
CN1[C@@H]2CC[C@H]1C[C@@H](OC(=O)C(CO)c1ccccc1)C2 (stereo not given in full) [Atropine sulfate monohydrate]	0.23
NCCc1c[nH]c2ccc(O)cc12 [Serotonin HCl]	-0.18
CC(C)N(CCC(C(N)=O)(c1ccccc1)c1ccccn1)C(C)C (stereo not given) [Disopyramide]	-0.45
CC[C@@H](C(N)=O)N1CCCC1=O [Levetiracetam]	-0.75
Oc1cc(Cl)ccc1Oc1ccc(Cl)cc1Cl [Triclosan]	0.43
CN(C)C(=O)Oc1cccc([N+](C)(C)C)c1 [Neostigmine Bromide]	-0.26
C[N+](C)(C)CCCCCCCCCC[N+](C)(C)C [Decamethonium Bromide]	-0.06
CN[C@@H]1[C@@H](O)[C@@H](O[C@@H]2[C@@H](O)[C@H](O[C@H]3O[C@H]([C@@H](C)O)[C@@H](O)[C@H](O)[C@H]3N)[C@@H](N)C[C@H]2N)OC[C@]1(C)O [Geneticin (G418 Sulfate)]	-0.46
C[N+]12CCC(CC1)C(OC(=O)C(O)(c1ccccc1)c1ccccc1)C2 (stereo not given) [Clidinium Bromide]	-0.29
COc1ccc2[nH]cc(CCN)c2c1 [5-Methoxytryptamine]	0.53

Structure (SMILES)	z-score of subpopulation abundance
CC(C)=CCOc1c2occc2cc2ccc(=O)oc12 [Imperatorin]	0.85
CCN(CC)CCOC(=O)C(O)(c1ccccc1)c1ccccc1 [Benactyzine hydrochloride]	1.62
C=C(C)[C@H]1Cc2c(ccc3c2O[C@@H]2COc4cc(OC)c(OC)cc4[C@@H]2C3=O)O1 [Rotenone (Barbasco)]	1.02
C[N+]1(C)[C@@H]2C[C@@H](OC(=O)[C@H](CO)c3ccccc3)C[C@H]1[C@@H]1O[C@@H]12 [Methscopolamine]	0.7
COc1ccc(C(CN(C)C)C2(O)CCCCC2)cc1 (stereo not given) [Venlafaxine]	0.4
O=C(O[C@H]1C[N+]2(CCCOc3ccccc3)CCC1CC2)C(O)(c1cccs1)c1cccs1 [Aclidinium Bromide]	0.63
O=c1[nH]c2ccccc2n1CCCN1CCC(n2c(=O)[nH]c3cc(Cl)ccc32)CC1 [Domperidone]	0.86
Cn1cc(C2=C(c3cn(C4CCN(Cc5ccccn5)CC4)c4ccccc34)C(=O)NC2=O)c2ccccc21	-0.2
CC[N+](C)(CC)CCOC(=O)C(O)(c1ccccc1)c1ccccc1 [Methylbenactyzine Bromide]	-0.63
COc1ccc2c3c([nH]c2c1)C(C)=NCC3 [Harmaline]	-7.98
CC(C)(O)C(Cl)(Cl)Cl [Chlorobutanol]	0.05
CC1(C)SC2C(N)C(=O)N2C1C(=O)O (stereo not given) [6-Aminopenicillanic acid]	0.4
CCOC(=O)Nc1ccc(NCc2ccc(F)cc2)cc1N [Retigabine 2HCl]	-0.49
C=CC[C@]1(O)CC[C@H]2[C@@H]3CCC4=CC(=O)CCC4=C3C=C[C@@]21C [Altrenogest]	-1.33
CCOC(=O)Nc1ccc(NCc2ccc(F)cc2)cc1N [Retigabine]	-0.59
O=C(O[C@H]1C[C@H]2CC[C@@H](C1)[N+]21CCCC1)C(O)(c1ccccc1)c1ccccc1 [Trospium chloride]	0.09
CNC1CC(N)C(O)C(OC2OC(CO)C(O)C3OC4(OC(C(N)CO)C(O)C(O)C4O)OC23)C1O (stereo not given) [Hygromycin B]	-0.07
Nc1ccncc1 [4-Aminopyridine]	0.52
CN(C)[C@@H]1C(=O)C(C(N)=O)=C(O)[C@@]2(O)C(=O)C3=C(O)c4c(O)cccc4[C@@](C)(O)[C@H]3[C@H](O)[C@@H]12 [Oxytetracycline Dihydrate]	-0.06
CCN(C)C(=O)Oc1cccc([C@H](C)N(C)C)c1 [Rivastigmine]	0.2

From the supplement of paper PMC8975748
